PubChem BioAssay (NCI)
About 83,000 compounds went through this panel and 20% of them were active in at least one assay; those are over-represented in the sample as a whole.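 Activity criterion: percent growth below 10, measured after cells in 96-well plates were exposed to a single compound concentration for 48 hours.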 Unmarked numbers belong to inactive results. Calls of active or inactive are those of the source.

The compounds below were run on HL-60(TB) leukemia (assay: NCI-60 one-dose screen, 48 h (100 = growth as untreated, 0 = no growth, -100 = all killed)). Conditions: 10 µM unless noted.

Row | SMILES | growth
1 | C=C1C(=O)O[C@H]2[C@H]1CC/C(CNC(=O)/C=C/c1ccccc1)=C\CC[C@@]1(C)O[C@@H]21 | -31.3% (active)
2 | O=C(NCCN1CCOCC1)Nc1ccc(-c2cc3c(Nc4ccc(Oc5cccc(C(F)(F)F)c5)c(Cl)c4)ncnc3s2)cc1 | -25.6% (active)
3 | CC[C@@H](C(=O)[C@@H](C)[C@@H](O)[C@H](C)[C@@H]1O[C@@H]([C@@H](CC)C(=O)ONC(=O)c2ccccc2O)CC[C@@H]1C)C1O[C@]2(C=CC(=O)[C@]3(CC[C@@](C)([C@H]4CC[C@](O)(CC)[C@H](C)O4)O3)O2)[C@H](C)C[C@@H]1C (some centres not stated) | -45.7% (active)
4 | N#Cc1cccc(NC(=O)c2cc(-c3ccc(F)cc3F)ccc2O)c1 | -19.1% (active)
5 | COc1ccc2c(c1)oc1c(C)c3c(c(C)c12)C(=O)N(CCOS(C)(=O)=O)C3=O | 93.6%
6 | COc1ccc(CNc2nc3ccccc3c3c(=O)c4ccccc4sc23)cc1OC | 98.9%
7 | Clc1ccc2c(c1)nnn1c3ncccc3c(Br)c21 | 113%
8 | c1ccc2c(c1)CCCc1nnc3nc4ccccc4n3c1-2 | 34.2%
9 | O=C(Cc1ccccc1)NNc1nc(Cl)nc(N2CCN(C(c3ccccc3)c3ccccc3)CC2)n1 | 58.2%
10 | C=C1C[C@H](O)[C@H](Br)C(C)(C)[C@@]12CCC(C)=C(Cl)C2 | -8.6% (active)
11 | CCCSc1nc2ccc(C)cc2cc1/C=[N+](\[O-])c1ccccc1 | 14.1%
12 | CN1CCN(c2ccc(NC3=CC(=O)c4ncncc4C3=O)cc2)CC1 | -32.1% (active)
